From PubChem BioAssay (EPA / NIEHS)
Values joined by “and” are separate entries in the source; they are usually repeats but may differ in a detail not shown here. Equal values may be shown once. Inconclusive results are not listed. Active and inactive are the calls of the source. How the source made its calls, unless noted: active means hit-call score of the fitted dose curve at least 0.9, where 1 is the maximum; inconclusive means response in the unintended direction; inactive means score below 0.9.

Experiments:
[1] = Tanguay_ZF_120hpf_PE_legacy: (Legacy) Oregon State University Tanguay Lab 120 Hour Post-fertilization zebrafish Assay for Pericardial Edema (AID 2283640);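 on AC50: potency for increased incidence of pericardial edema versus DMSO baseline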
How it was run: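 Scoring was binary, by brightfield microscopy at 120 hpf, and skipped where mortality occurred. Wild-type embryos were kept under sealed, foil-covered static exposure at 28C in 0.64% (vol/vol) DMSO.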

[2] = Tanguay_ZF_120hpf_BRAI_legacy: (Legacy) Oregon State University Tanguay Lab 120 Hour Post-fertilization zebrafish Assay for Brain Malformation (AID 2283641)
How it was run: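 Binary brightfield scoring of brain malformation at 120 hpf in Tropical 5D larvae held under static exposure at 28C (0.64% v/v DMSO), non-mortality endpoints skipped if dead. Positive control: 5uM trimethyltin chloride; fit versus DMSO.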

[3] = Tanguay_ZF_120hpf_SOMI_legacy: (Legacy) Oregon State University Tanguay Lab 120 Hour Post-fertilization zebrafish Assay for Somite Malformation (AID 2283647)
How it was run: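 Binary somite-defect scoring at 120 hpf, omitted for embryos that died, in wild-type (Tropical 5D) zebrafish with chorion removed by pronase at 4 hpf; static exposure began 6 hpf, single embryos per well, 28C, 0.64% DMSO; fitted positive versus DMSO.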

[4] = Tanguay_ZF_120hpf_CFIN_legacy: (Legacy) Oregon State University Tanguay Lab 120 Hour Post-fertilization zebrafish Assay for Caudal Fin Malformation (AID 2283649)
How it was run: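 Binary brightfield scoring of caudal fin defects at 120 hpf after static, light-shielded exposure at 28C from 6 hpf. Tropical 5D embryos, chorion removed with pronase at 4 hpf, final DMSO 0.64%.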

[5] = Tanguay_ZF_120hpf_PIG_legacy: (Legacy) Oregon State University Tanguay Lab 120 Hour Post-fertilization zebrafish Assay for Pigmentation Malformation (AID 2283650)
How it was run: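 Pronase dechorionation at 4 hpf; embryos plated at 6 hpf, one per well; static exposure, sealed and foil-covered, 28C, to 120 hpf; pigmentation read by brightfield, binary; DMSO 0.64% baseline, 5uM trimethyltin chloride positive control.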

[6] = Tanguay_ZF_120hpf_CIRC_legacy: (Legacy) Oregon State University Tanguay Lab 120 Hour Post-fertilization zebrafish Assay for Circulatory Malformation (AID 2283651)
How it was run: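 Read-out: presence or absence of circulatory malformation at 120 hpf, scored by brightfield microscopy, fitted in the gain-of-signal direction against DMSO baseline. Wild-type 5D larvae were exposed from 6 hpf after enzymatic chorion removal.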

[7] = Tanguay_ZF_120hpf_SWIM_legacy: (Legacy) Oregon State University Tanguay Lab 120 Hour Post-fertilization zebrafish Assay for Swim Bladder Malformation (AID 2283654);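 further: swim bladder malformation in each larva scored yes or no under brightfield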
How it was run: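 Embryos lacking chorions were exposed individually and statically to test chemical from 6 to 120 hpf at 28C, with 0.64% DMSO as vehicle. At 120 hpf, swim bladder malformation was recorded as present or absent by brightfield microscopy.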

[8] = Tanguay_ZF_120hpf_TRUN_legacy: (Legacy) Oregon State University Tanguay Lab 120 Hour Post-fertilization zebrafish Assay for Truncated Body (AID 2283655)
How it was run: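 Binary presence/absence of truncated body is recorded at 120 hpf by brightfield, with non-mortality endpoints skipped after death. Exposure is static from 6 hpf in sealed dark plates at 28C, using dechorionated wild-type zebrafish, 0.64% DMSO.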

[9] = Tanguay_ZF_120hpf_NC_legacy: (Legacy) Oregon State University Tanguay Lab 120 Hour Post-fertilization zebrafish Assay for Notochord and Tail Malformation (AID 2283656)
How it was run: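 Dechorionated Tropical 5D wild-type zebrafish embryos, one per well from 6 hpf, statically exposed to 120 hpf at 28C in 0.64% DMSO final. Notochord distortion scored present/absent by brightfield; dead embryos excluded.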

[10] = test system: Thyroperoxidase (TPO), gene 54314; assay: CCTE_Simmons_AUR_rTPO: CCTE's Amplex UltraRed Assay for Thyroperoxidase (TPO) Inhibition, Simmons Lab (AID 2283662);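 further: potency for loss of signal meaning inhibition of peroxidase activity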
How it was run: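 Endpoint is decreased Amplex UltraRed fluorescence after a 30-min, 37C reaction of rat thyroid microsomes with 300 uM H2O2. Eight test concentrations (5 nM–87.5 uM final) in 0.5% DMSO, three biological replicates each.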

[11] = CCTE_Simmons_CellTiterGLO_HEK293T: Viability Assessment in CCTE's Assays for Thyroperoxidase (TPO) Inhibition, Simmons Lab (AID 2283665);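 on AC50: cells exposed to compound for 24 h before readout; actives reduce ATP signal below DMSO vehicle meaning cytotoxicity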
How it was run: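 HEK293T, 10 000 cells/well, DMEM + 1% FBS; 8-pt titration 5 nM–87.5 uM [final], 0.5% DMSO; 24 hr, 37C, 5% CO2; CellTiter-Glo luminescence; n=3 biological replicates.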

[12] = Tanguay_ZF_120hpf_TR_legacy: (Legacy) Oregon State University Tanguay Lab 120 Hour Post-fertilization zebrafish Assay for Touch Response (AID 2283667)
How it was run: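 5D WT embryos; static exposure to 120 hpf, 28C, sealed/dark; DMSO 0.64% v/v final. TR scored present/absent; dead embryos excluded. Pos ctrl 5uM trimethyltin chloride.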

[13] = CCTE_Padilla_ZF_144hpf_TERATOSCORE: (Legacy) CCTE's 144 Hour Post-fertilization zebrafish Assay Teratoscore, Padilla Lab (AID 2283679; active means hit-call score of the fitted dose curve at least 0.9, where 1 is the maximum; inactive means score below 0.9;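 on AC50: zebrafish embryos with chorions exposed by immersion from 6-8 hpf to 5 dpf with daily renewal; teratogenicity score from eye scoring of death hatching and malformations at 144 hpf; higher score means more developmental defects relative to DMSO baseline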)
How it was run: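 Larvae scored by eye at 144 hpf for death, hatching and malformations after a day in clean Hanks'. Before that, daily-renewed exposure at 80 uM (0.4% DMSO, 26C) from roughly 6-8 hpf through 5 dpf, 4 embryos per chemical.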

[14] = STM_H9_OrnithineISnorm_perc: Stemina devTOX quickPredict H9 human embryonic stem cell (hESC)-based Assay for Ornithine (ORN) Metabolite Biomarker, Normalized (AID 2283712; active means hit-call score of the fitted dose curve at least 0.9, where 1 is the maximum; inactive means score below 0.9;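 further: ornithine released into spent medium during last day measured by mass spectrometry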)
How it was run: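 H9 human embryonic stem cells kept pluripotent receive test chemical over 72 h, refreshed daily by media exchange. Media from the closing 24 h is deproteinized and analysed by UPLC-HRMS on an amide column; ornithine signal is scaled to labelled standard and vehicle.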

[15] = Tanguay_ZF_120hpf_PFIN_legacy: (Legacy) Oregon State University Tanguay Lab 120 Hour Post-fertilization zebrafish Assay for Pectoral Fin Malformation (AID 2283648);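 further: each larva judged yes or no for fin defect by brightfield with dead larvae skipped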
How it was run: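 5D WT zebrafish; pronase dechorionation 4 hpf; 1 embryo/well at 6 hpf; static exposure to 120 hpf, 28C, sealed, foil-covered; final DMSO 0.64% v/v; 5 uM trimethyltin chloride positive control; fin defect scored yes/no.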

[16] = read-out: solute carrier (SLC22A6), SLC22A6 (gene 9356); assay: LTEA_HepaRG_SLC22A6: Life Technologies and Expression Analysis (LTEA) Assay for solute carrier (SLC22A6) using HepaRG (AID 2283653; active means hit-call score of the fitted dose curve at least 0.9, where 1 is the maximum; inactive means score below 0.9); settings: mRNA level, 48 h; actives raise or lower the signal
How it was run: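 SLC22A6 transcript was measured by TaqMan qRT-PCR, normalized to three housekeeping genes, after 48 h duplicate exposure of HepaRG cells (100 uM top, half-log steps, 0.5% DMSO); bidirectional fit against vehicle.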

[17] = read-out: solute carrier (SLC10A1), SLC10A1 (gene 6554); assay: LTEA_HepaRG_SLC10A1: Life Technologies and Expression Analysis (LTEA) Assay for solute carrier (SLC10A1) using HepaRG (AID 2283657; active means hit-call score of the fitted dose curve at least 0.9, where 1 is the maximum; inactive means score below 0.9); settings: mRNA level, 48 h; actives raise or lower the signal
How it was run: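 Transcript levels were measured by qRT-PCR after human HepaRG cells received test chemical for 48 hours, up to 100 uM in half-log dilutions. Values come from bidirectional concentration-response fitting relative to 0.5% DMSO vehicle.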

[18] = read-out: matrix metalloproteinase-1 (MMP1), MMP1 (gene 4312); assay: LTEA_HepaRG_MMP1: Life Technologies and Expression Analysis (LTEA) Assay for matrix metalloproteinase-1 (MMP1) using HepaRG (AID 2283658; active means hit-call score of the fitted dose curve at least 0.9, where 1 is the maximum; inactive means score below 0.9); settings: mRNA level, 48 h; actives raise or lower the signal
How it was run: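 qRT-PCR (TaqMan, Fluidigm arrays) of MMP1 transcript, normalized against three housekeeping genes and fitted in both directions relative to 0.5% DMSO vehicle. Human HepaRG cultures received duplicate 48 h exposures across 8 points, highest 100 uM with half-log steps.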

[19] = read-out: Cytochrome P450 (CYP24A1_1), CYP24A1 (gene 1591); assay: LTEA_HepaRG_CYP24A1_1: Life Technologies and Expression Analysis (LTEA) Assay for Cytochrome P450 (CYP24A1_1) using HepaRG (AID 2283671; active means hit-call score of the fitted dose curve at least 0.9, where 1 is the maximum; inactive means score below 0.9); settings: mRNA level, 48 h; actives raise or lower the signal
How it was run: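 In this test, gene induction or suppression of CYP24A1 in human HepaRG liver cells is measured by qRT-PCR after 48 h chemical treatment (eight concentrations, maximum 100 uM). Values are fitted bidirectionally relative to DMSO.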

[20] = read-out: kallikrein-3 (KLK3), KLK3 (gene 354); assay: LTEA_HepaRG_KLK3: Life Technologies and Expression Analysis (LTEA) Assay for kallikrein-3 (KLK3) using HepaRG (AID 2283652; active means hit-call score of the fitted dose curve at least 0.9, where 1 is the maximum; inactive means score below 0.9); settings: mRNA level, 48 h; actives raise or lower the signal
How it was run: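 Differentiated human HepaRG cells in serum-free induction medium exposed 48 h in duplicate, eight-point half-log series from 100 uM in 0.5% DMSO. KLK3 mRNA by qRT-PCR, normalised to ACTB, GAPDH, POLR2A; bidirectional fit versus DMSO.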

Measured: AC50

CCN(CC)CCNc1ccc(CNC=O)c2sc3ccc(OC)cc3c(=O)c12
active: [10] 24.9 µM | [11] 22.1 µM | [13] 57.8 µM | [14] 7.85 µM
not listed: [15] | [16] | [17] | [18] | [19] | [20]
inactive: all other assays above

C#C[C@]1(O)CC[C@H]2[C@@H]3CCC4=CC(=O)CC[C@@H]4[C@H]3CC[C@@]21C
active: [17] 9.92 µM | [10] 64.9 µM | [11] 66 µM | [13] 16.1 µM | [14] 74.6 µM
not listed: [2] | [3] | [6] | [20]
inactive: all other assays above

O=C(O)c1ccccc1C(c1ccc(O)cc1)c1ccc(O)cc1
active: [10] 4.26 µM
not listed: [2] | [14] | [16] | [17] | [18] | [19] | [20]
inactive: all other assays above

Cc1oc(-c2ccccc2)nc1CCOc1ccc(C[C@H](Nc2ccccc2C(=O)c2ccccc2)C(=O)O)cc1
active: [10] 27.5 µM | [11] 12.1 µM | [13] 5.11 µM
inactive: [1] | [2] | [3] | [15] | [4] | [5] | [7] | [8] | [12]

N#C[C@@H]1CC(F)(F)CN1C(=O)CNC1CC2CCC(C1)N2c1ncccn1 (some centres undefined)
inactive: [2] | [3] | [15] | [4] | [5] | [6] | [8] | [11] | [14]
active: [10] 36.6 µM

c1ccc2c(c1)ccc1ccccc12
active: [14] 88.8 µM
not listed: [3] | [10] | [11] | [16] | [17] | [18] | [19] | [20]
inactive: all other assays above

C=C(C)C(=O)OCCC(F)(F)C(F)(F)C(F)(F)C(F)(F)C(F)(F)C(F)(F)F
not listed: [2] | [3] | [10] | [11] | [14]
inactive: all other assays above

OCCC(F)(F)C(F)(F)C(F)(F)C(F)(F)C(F)(F)C(F)(F)F
inactive: [1] | [2] | [3] | [4] | [5] | [6] | [7] | [8] | [12] | [13]

Cc1cc(C)c(O)c(C)c1
inactive: [1] | [3] | [15] | [4] | [5] | [7] | [9] | [11] | [12]
active: [10] 5.53 µM

CC(C)(C)c1cc(C(C)(C)C)c(O)c(C(C)(C)C)c1
active: [10] 2.65 µM | [11] 9.06 µM | [13] 7.36 µM
not listed: [3] | [14] | [20]
inactive: all other assays above

CCCCCCCCCCCCCCCS(=O)(=O)Oc1ccccc1
inactive: [1] | [3] | [15] | [4] | [5] | [6] | [7] | [8] | [12]

CCC(=C(c1ccc(O)cc1)c1ccc(OCCN(C)C)cc1)c1ccccc1
active: [10] 9.22 µM and 8.64 µM | [11] 8.78 µM and 3.78 µM | [13] 7.87 µM
inactive: [3] | [15] | [6] | [7] | [8] | [9] | [12]

COCC(C)O (centres undefined)
inactive: [1] | [2] | [3] | [15] | [5] | [7] | [8] | [12] | [13]

CCCCC(CC)COC(=O)CCCCC(=O)OCc1ccccc1 (centres undefined)
inactive: [1] | [2] | [3] | [15] | [4] | [6] | [7] | [8] | [9] | [12]

CCCCCCCCCCCCCC[N+](C)(C)C
active: [10] 38.4 µM | [11] 13.7 µM

c1ccc2cc3c(ccc4ccccc43)cc2c1
active: [1] 33.4 µM | [2] 48.5 µM | [10] 22.6 µM | [11] 43.8 µM | [13] 20.4 µM
inactive: [3] | [4] | [5] | [6] | [7] | [8] | [12]

CCCOc1sc(C(=O)N2CCC(c3cc(CN)ccc3F)CC2)c(C)c1Br
inactive: [1] | [2] | [3] | [15] | [6] | [7] | [8]
active: [13] 57.5 µM
